HP1b binding inh: HTS for Inhibitors of HP1-beta Chromodomain Interactions with Methylated Histone Tails | Chromobox protein homolog 1 (Homo sapiens), P83916 | AlphaScreen HP1-beta / biotin-H3K9me3 peptide binding | Potency, µM (titrated, usually from 114 µM), most hits filed as inhibitors | 390,000 tested, 0.56% active; also: nearly all actives have a fitted effect of over 70% in size
Target sequence (P83916 whole entry, looked up): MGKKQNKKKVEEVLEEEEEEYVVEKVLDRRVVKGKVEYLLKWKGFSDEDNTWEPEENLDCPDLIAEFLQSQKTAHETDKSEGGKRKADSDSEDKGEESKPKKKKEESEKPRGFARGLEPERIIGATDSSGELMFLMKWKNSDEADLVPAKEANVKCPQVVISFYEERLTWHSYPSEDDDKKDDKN
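HP1-beta protein (50 nM final) preincubated 30 min at room temperature with biotinylated H3(1-18)K9me3 peptide (50 nM) in PBS pH 7.4, 0.01% Tween-20, then compound added for 30 min. AlphaScreen streptavidin donor/nickel chelate acceptor beads (10 ug/mL final), 30 min dark, luminescence read.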
Sfp PPTase inh: qHTS Assay for Inhibitors of Bacillus subtilis Sfp phosphopantetheinyl transferase (PPTase). 4'-phosphopantetheinyl transferase ffp (Bacillus subtilis), Q9F4F7. Biochemical Sfp PPTase activity, qHTS. Potency, µM, actives largely listed as inhibitors. 310,000 tested, 3.5% active;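 also: the enzyme is Sfp with the accession as filed and its product quenches rhodamine fluorescence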
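Fluorescence-quenching assay with 15 nM Sfp, 5 uM rhodamine-CoA and 12.5 uM BHQ-2-labelled ybbR peptide in pH 7.6 Hepes/MgCl2 buffer. Enzyme was pre-incubated with compound for 15 min at room temperature. Rate was taken from the 30-min fluorescence change (525/598 nm).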
BAZ2B inh: qHTS Assay for Inhibitors of BAZ2B | Bromodomain adjacent to zinc finger domain protein 2B (Homo sapiens), Q9UIF8 | AlphaScreen BAZ2B-H3K14Ac peptide displacement | Potency, µM (highest dose often 114 µM), actives largely listed as inhibitors | 360,000 tested, 4.4% active | AID 504333, 2011; also: nearly all actives have a fitted effect of over 60% in size
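AlphaScreen displacement: compounds (up to 110uM) incubated 30 min at room temperature with a preformed 50 nM BAZ2B/50 nM biotinylated H3K14Ac peptide complex in PBS pH 7.4 with Tween-20. Donor and acceptor beads at 10 ug/mL final added, 20 min light-protected before reading.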
L3MBTL1 block: qHTS Assay for the Inhibitors of L3MBTL1; Lethal(3)malignant brain tumor-like protein 1 (Homo sapiens), Q9Y468; AlphaScreen L3MBTL1–H3K9me1 peptide binding; Potency, µM (doses to about 57.1 µM), actives largely listed as inhibitors; 230,000 tested, 0.66% active; also: nearly all actives have a fitted effect of over 60% in size
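Displacement of a biotinylated histone H3(1-15) peptide monomethylated at Lys9 (75 nM) from L3MBTL1 (50 nM) was measured by AlphaScreen after a 30 min room-temperature compound incubation; cefsulodin titration served as intraplate control.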
JMJD2A Tudor: qHTS Assay for Inhibitors of JMJD2A-Tudor Domain; AlphaScreen JMJD2A-Tudor / H3K4me3 peptide binding; Potency, µM (titrated, usually from 114 µM), hits mostly inhibitors; 390,000 tested, 4.4% active; also: nearly all actives have a fitted effect of over 50% in size
G9a block: qHTS Assay for Inhibitors of Histone Lysine Methyltransferase G9a; G9a H3K9 monomethylation, AlphaScreen, 2 h; Potency, µM (series often up to 102 µM), most hits filed as inhibitors; 350,000 tested, 8.8% active; also: nearly all actives have a fitted effect of over 75% in size
Target sequence (Q96KQ7 913-1193 limits assumed): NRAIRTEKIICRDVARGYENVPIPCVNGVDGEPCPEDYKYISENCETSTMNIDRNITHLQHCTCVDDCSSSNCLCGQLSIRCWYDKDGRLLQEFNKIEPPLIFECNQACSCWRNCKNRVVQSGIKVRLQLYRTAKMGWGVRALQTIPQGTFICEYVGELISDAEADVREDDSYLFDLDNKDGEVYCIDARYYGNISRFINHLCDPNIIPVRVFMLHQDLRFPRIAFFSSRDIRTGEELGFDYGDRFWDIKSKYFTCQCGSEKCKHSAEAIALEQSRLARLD
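AlphaScreen detection with an anti-monomethyl H3K9 antibody quantified product after a 2 h room-temperature reaction containing 500 nM biotinylated H3K9 peptide, 20 µM SAM and 20 nM enzyme, which had been preincubated 15 min with compound.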
Hits are given with their value; – = inactive; ? = inconclusive; · = not tested or not shown; [ ] = dose if it differs, or a comment. This is a sample that favours compounds with a hit; in the whole collection about 12% have one here. Calls follow the shape of the dose curve; as a rule, active = well fitted curve in the direction sought with a large enough effect; inconclusive = small, poorly fitted or top-dose-only effect, or another doubt; inactive = no such curve, though single readings can be large; an effect the other way counts as inactive or inconclusive.

SMILES	HP1b binding inh	Sfp PPTase inh	BAZ2B inh	L3MBTL1 block	JMJD2A Tudor	G9a block
O=C(N/N=C/c1c(O)ccc2ccccc12)c1ccc(CO)nc1	–	–	3.2µM	3.5µM	56µM	56µM
S=c1[nH]nc(-c2ccccn2)n1/N=C/c1cccc(Cl)c1	–	–	28µM	·	20µM	1.6µM
CCOc1ccc(N2CC(C(=O)Nc3nnc(SCCOC)s3)CC2=O)cc1 (stereo not drawn)	–	–	–	·	–	71µM
CCOc1ccc(CNC(=O)Cn2nc(C)n3cccc3c2=O)cc1	–	·	–	·	–	–
CC(C)CCN(C(=O)c1ccccn1)c1c(N)n(Cc2ccccc2)c(=O)[nH]c1=O	–	·	·	–	–	·
O=C(Cc1c[nH]c2ccccc12)NCc1ccco1	–	–	50.1µM	–	–	?
CCOC(=O)c1cc(-c2ccc(C)cc2)n(CCC(=O)NCc2ccccc2)c1C	–	·	–	·	–	–
CCOC(=O)CSC1=C(C#N)C(=O)NC(c2ccc(OC)c(OC)c2)S1 (stereo not drawn)	?	39.8µM	50.1µM	–	39.8µM	?
Cc1oc(-c2cccc(Cl)c2)nc1CS(=O)(=O)CC(=O)NC(C)CCc1ccccc1 (stereo not drawn)	–	·	–	·	–	–
COc1ccc2c(/C=C/c3cc[n+](C)cc3)c[nH]c2c1	–	–	–	·	–	50µM
Cc1ccc(S(=O)(=O)N2C(=O)C(c3ccccc3)SC2=Nc2ccccc2)cc1 (stereo not drawn)	?	20µM	–	·	–	7.9µM
c1ccc(CN2CCC(N3CCC(N4CCCCCC4)CC3)CC2)cc1	–	?	?	–	1.4µM	45µM
N#Cc1ccc(COC(=O)CCc2c[nH]c3ccccc23)cc1	–	–	–	·	–	–
CCOc1ccc(OCC(=O)OCC(=O)N2CCN(C(=O)c3ccco3)CC2)cc1	–	·	–	?	–	32µM
Cc1cc2n(n1)SC(Nc1ccc(F)c(Cl)c1)N2 (stereo not drawn)	–	?	–	–	?	1.4µM
Cc1ccc(OC(=O)C2CSC3(C)CCC(=O)N23)c(Br)c1 (stereo not drawn)	–	·	–	–	–	–[0.501 µM]
CCOC(=O)c1cnc(SCC(=O)N2CCN(c3ccccc3)CC2)nc1N	–	–	–	–	–	35µM
Cc1ccccc1-c1nn2c(=O)cc(CN3CCN(S(=O)(=O)c4ccc(Cl)cc4)CC3)nc2s1	–	·	–	·	–	–
NC(=NCc1ccc(Cl)c(Cl)c1)NC(=O)c1nc(Cl)c(N)nc1N	·	·	·	·	·	–[12.7 µM]
CCCN1CCC2(CC1)NC(C(=O)O)Cc1c2[nH]c2ccccc12 (stereo not drawn)	–	–	?	·	–	14µM
Cc1c(OCC(=O)NCCCn2ccnc2)ccc2c3c(c(=O)oc12)CCC3	–	–	–	·	–	–
CC1(C)OCC(CSC2=C(SCC3COC(C)(C)O3)C(=O)c3ncccc3C2=O)O1 (stereo not drawn)	·	1.3µM	·	·	·	·
CCCCn1c(N)c(N(CC(C)C)C(=O)COC(=O)c2ccccc2NCCO)c(=O)[nH]c1=O	–	·	70.8µM	–	–	3.98µM
COc1cc(NS(=O)(=O)c2ccc(NC(=O)c3ccc(C(C)=O)cc3)cc2)nc(OC)n1	–	·	–	·	–	–
Cc1ccc(S(=O)(=O)NCCCNS(C)(=O)=O)cc1	–	–	–	–	–	–
SMILES	HP1b binding inh	Sfp PPTase inh	BAZ2B inh	L3MBTL1 block	JMJD2A Tudor	G9a block
COc1ccc(/C=C\c2onc(C)c2S(=O)(=O)N2CCC(C(=O)Nc3cccc(Cl)c3)CC2)cc1	–	·	·	·	–	–
Cc1cc(-n2c(C)cc(C(=O)COc3cccnc3[N+](=O)[O-])c2C)no1	–	·	?	–	–	39.8µM
CCOC(=O)c1sc(NC(=O)CCN2C(=O)C3CCCCC3C2=O)cc1C (stereo not drawn)	–	·	–	–	–	–[12.7 µM]
COc1ccc(OCC(=O)OCCNC(=O)c2cccnc2)cc1	–	–	?	–	50µM	32µM
O=C(CCl)Nc1cccc(S(=O)(=O)N2CCCCCC2)c1	–	–	–	–	–	50µM
Cc1cccc(CCN=c2c([N+](=O)[O-])nn(-c3ccccc3)n2O)c1	?	–	·	·	50µM	?
COc1cccc(NC(=O)CN(CCc2ccccc2)S(=O)(=O)c2ccc(Cl)cc2)c1	–	·	?	·	28.2µM	14.1µM
CCn1cnc2cc(NCc3ccc(N(C)C)cc3)ccc21	31.6µM	–	10µM	·	10µM	11.2µM
Cc1ccc(S(=O)(=O)N2CCN(S(=O)(=O)N3CCCCC3)CC2)cc1	–	–	–	–	–	–
Cc1cc2c(s1)c1cnn(Cc3ccc(F)c(Cl)c3)c(=O)c1n2C	·	·	·	·	–	·
O=C(CN1CCCC1)NC(c1ccccc1)c1ccccc1	?	–	–[0.457 µM]	3.98µM	1.41µM	10µM
COCCOC(=O)c1c(C)nc(SCC(=O)Nc2cccc3ccccc23)c(C#N)c1-c1ccco1	–	7.9µM	–	·	–	–
Cc1[nH]n(-c2ccccc2)c(=O)c1N=Nc1ccc(F)cc1	–	–	4.47µM	·	?	4.47µM
Fc1ccccc1-c1n[nH]c(=S)n1/N=C/c1c[nH]c2ccccc12	–	–	?	·	35µM	0.71µM
O=[N+]([O-])c1ccc(NCc2ccccc2N2CCC(CO)CC2)nc1	–	–	?	·	?	–
N=C1/C(=C\c2ccc(Br)o2)C(=O)N=C2SC(CC(=O)N3CCCCC3)=NN12	–	–	?	·	–	45µM
Fc1ccc(C(c2nnnn2C2CCCC2)N(Cc2ccco2)CC2CCCO2)cc1 (stereo not drawn)	–	–	–	·	–[11.4 µM]	–
COC(=O)C1=C(NC(=O)c2cccs2)CCS1	·	–	–	–	·	–[12.7 µM]
Cc1cccc(C(=O)N[C@H](C(=O)Nc2ccc3c(c2)OCO3)C(C)C)c1	–	·	·	–	–	·
CSc1sccc1/C=C(/C#N)C(=O)c1ccco1	–	–	–	·	–	?
COc1ccccc1C(=O)NCCC(=O)NCCCSc1ccccc1	–	·	–	–	–	–

From PubChem
